A selection: hits, their analogues and other compounds. The true share with any hit is near 2.2%.
ATXN viability: reduces viability in counter-screen for ATXN expression inhibitors. S2 cells (HEK-293 line with an ATXN2-luciferase reporter) viability, CellTiter-Fluor protease fluorescence, 24 h. Potency, µM (top dose mostly 56.7 µM), usual class: cytotoxic. 400,000 tested, 0.49% active. AID 651635; note: potency is the fitted concentration of half-maximal effect; nearly all actives have a fitted effect of over 40% in size
LDHA inh: inhibitors of human lactate dehydrogenase A; P00338; purified LDHA, NADH/diaphorase-resazurin fluorescence; active compounds read low; 480,000 tested, 0.15% active; activity change, % (values are at about 110 or 230 µM); in the data active = activity change below about -30%; inconclusive = mostly about -25% to -30%;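 note: plate controls were DMSO wells for no effect and wells without enzyme for full effect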
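Resorufin fluorescence (ex540/em590), read at 0 and 20 min after diaphorase/resazurin addition, reports the NADH left after a 5 min room-temperature reaction of 2 nM human LDH5 with 0.06 mM NADH and 0.2 mM pyruvate.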
HepG2 tox: HepG2 cytotoxicity, counter-screen for TGF-b inhibitors; 410,000 tested, 0.76% active; Potency, µM (series often up to 46.1 µM), inactives show at the highest dose activity change, negative = cytotoxicity, most hits filed as cytotoxic; HepG2 CAGA-GFP viability, ATP luminescence, 18 h; note: potency is the fitted concentration of half-maximal effect
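CellTiter-Glo luminescence gave cytotoxicity after 18 hours at 37 degrees C. The cells were HepG2 CAGA-GFP in 1% FBS DMEM, stimulated with 500 pg/mL TGF-beta after compound addition. %Activity was normalised to no-cell wells (complete cell-killing) and DMSO (no toxicity), and curves were fitted and classified.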
TGFb SMAD3 inh: inhibitors of TGF-b signaling. Potency, µM (series often up to 46.1 µM), without a hit: at the highest dose activity, negative = inhibition, usual class: inhibitors. 410,000 tested, 1.2% active. HepG2 CAGA-GFP TGF-b/SMAD3 reporter, GFP fluorescence, 18 h; TGF-beta stimulated, 500 pg/mL final; note: potency is the fitted concentration of half-maximal effect; % is set by controls: 0 for no effect and ±100 for the full control effect; nearly all actives have a fitted effect of over 65% in size
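Inhibition of TGF-beta-driven CAGA-GFP reporter expression in HEPG2 cells is measured by cellular GFP fluorescence after 18 h stimulation with 500 pg/mL recombinant TGF-beta in 1% FBS medium at 37 degrees C.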
IDH1 R132H inh: inhibitors of human mutant IDH1 R132H. O75874. Potency, µM (series often up to 76.6 µM), inactives show at the highest dose activity change, negative = inhibition, hits mostly inhibitors. 390,000 tested, 0.093% active. IDH1-R132H enzyme, NADPH consumption, diaphorase/resazurin fluorescence. AID 602179; note: potency is the fitted concentration of half-maximal effect; % is set by controls: 0 for no effect and ±100 for the full control effect; nearly all actives have a fitted effect of over 65% in size
Target sequence (O75874 whole entry R132H, stated change not applied): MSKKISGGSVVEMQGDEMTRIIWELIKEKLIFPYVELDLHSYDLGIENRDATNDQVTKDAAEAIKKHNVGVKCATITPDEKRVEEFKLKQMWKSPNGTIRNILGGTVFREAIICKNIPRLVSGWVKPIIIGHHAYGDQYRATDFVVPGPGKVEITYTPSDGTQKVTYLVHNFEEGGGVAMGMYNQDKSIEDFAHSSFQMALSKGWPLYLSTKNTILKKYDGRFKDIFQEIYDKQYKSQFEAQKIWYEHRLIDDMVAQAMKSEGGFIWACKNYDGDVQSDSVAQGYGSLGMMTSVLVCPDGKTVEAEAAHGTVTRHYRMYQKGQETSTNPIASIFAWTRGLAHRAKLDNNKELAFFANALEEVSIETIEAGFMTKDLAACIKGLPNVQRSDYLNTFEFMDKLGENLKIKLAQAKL
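IDH1-R132H (0.5 ug/mL) preincubated 30 min with compound, then NADPH (0.016 mM) and alpha-KG (2 mM) added; 80 min at RT, pH 7.5. Remaining NADPH coupled via diaphorase/resazurin to fluorescence (540/590 nm); concentration-response curves normalized to no-enzyme control.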
ATXN2 expr inh: ATXN2 expression inhibition; HEK-293 ATXN2-luciferase reporter, luminescence, 24 h; Potency, µM (series often up to 57 µM), inactives show at the highest dose activity change, negative = inhibition, usual class: inhibitors; 360,000 tested, 0.72% active; AID 1745845; note: potency is the fitted concentration of half-maximal effect; % is set by controls: 0 for no effect and ±100 for the full control effect; nearly all actives have a fitted effect of over 55% in size
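qHTS (up to 57 uM final) was run with 24 h compound exposure of reporter cells at 37 °C. Each well was multiplexed: SteadyGlo luminescence measured ATXN2-luciferase expression after a fluorogenic Gly-Phe-AFC viability readout (25 uM final).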
* = called active by the depositor; i = inactive; ? = inconclusive; nt = no result given; ! = not confirmed by another sample; [ ] = remark or other dose. Unless noted, calls come from the whole dose curve; as a rule, active = well fitted curve in the direction sought with a large enough effect; inconclusive = small, poorly fitted or top-dose-only effect, or another doubt; inactive = no such curve, though single readings can be large; an effect the other way counts as inactive or inconclusive.

SMILES	ATXN viability	LDHA inh	HepG2 tox	TGFb SMAD3 inh	IDH1 R132H inh	ATXN2 expr inh
O=c1[nH]c(CCl)nc2cc(-c3ccc(F)cc3)sc12	i	-2.3	11.2µM*	?	2.8%	?
CCCCN(CCCC)CCNC(=O)c1cc(-c2cccnc2)nc2ccc(S(=O)(=O)N3CCC(C)CC3)cc12	nt	-1.0	-12.2%	-2.2%	-5.9%	nt
CC(C)c1ccc(C(CC(=O)c2ccc(Cl)cc2)C(=O)O)cc1 (centres undefined)	?	-3.6	-15.2%	0.9%	-2.9%	-20.7%
Cc1cc(N2CCN(C)CC2)nc2ccc(NC(=S)N3CCN(c4cccc(Cl)c4)CC3)cc12	i	1.3	5.1%	-0.3%	-1.4%	-23.1%
O=C(Nc1ccccn1)c1cc2ccccc2o1	i	-3.0	7.94µM*	0.4%	9.9%	15.8µM*
Cc1ccc(NC(=O)CSc2nc3ccccc3c3nc(CCn4cncc4C)nn23)c(C)c1	?	-3.7	-0.4%	?	-7.8%	-13.0%
COCCn1c(-c2ccccc2)c(C)n2c3c(=O)n(C)c(=O)n(C)c3nc12	i	1.3	0.3%	6.0%	11.7%	-10.5%
COc1cccc(CNc2nc3cc(-c4ccccc4)sc3c(=O)n2C)c1OC	?	-0.4	10µM*	?	nt	?
COc1cc(/C=N/O)cc(Br)c1OCc1ccc(Cl)cc1	i	1.7	12.6µM*	?	21.2%	?
CCS(=O)(=O)N1CCN(C2CCC(C)CC2)CC1 (centres undefined)	i	-22.0	-6.3%	-5.3%	6.1%	-3.6%
O=C(CSc1ncccn1)N1CCN(C(=O)CSc2ncccn2)CC1	i	-8.7	-10.0%	0.2%	-3.3%	13.2%
Cc1c(Cl)cccc1Nc1nc(NCCO)c2ccccc2n1	i	-5.3	-18.5%	11.2µM*	-2.2%	-11.8%
CCn1c(=O)c2cc(C(=O)NCCCN(C)Cc3ccccc3)sc2c2ccccc21	31.6µM*	1.1	-104.6%	?	7.8%	?
CCOC(=O)c1cn(CC)c2cc(N3CCSCC3)c(F)cc2c1=O	i	-0.6	-9.8%	-17.0%	-3.0%	-12.4%
O=c1cnnc(N/N=C/c2ccccn2)[nH]1	?	-1.3	-24.2%	-29.8%	1.8%	1.78µM*
Cc1ccc2nc(-c3ccccc3)c(Cc3cccc(Cl)c3)n2c1	?	-1.7	-49.9%	14.1µM*	nt	-25.3%
CCCCOc1ccc(/C=C(\C#N)c2nc(-c3ccc(Cl)cc3)cs2)cc1	nt	-10.1	nt	nt	nt	nt
CCN(CC)c1ccc(N=Cc2ccccc2[N+](=O)[O-])cc1	?	26.1	8.91µM*	?	11.6%	?
COC(=O)N/N=C/c1cn(Cc2ccccc2F)c2ccccc12	i	3.3	-23.7%	?	7.3%	-17.5%
CC(=O)Nc1ccc(CNc2nc(NC(C)C)nc3cc(-c4ccccc4)sc23)cc1	?	2.2	-112.5%	?	nt	22.4µM*
CC12CCC(C(=O)NCc3ccccc3)(OC1=O)C2(C)C (centres undefined)	i	-19.5	-16.8%	-0.5%	13.2%	-5.7%
COc1ccc(Cn2c(C(=O)O)c(CNCc3ccco3)c3ccc(C)cc32)cc1	7.94µM*	4.8	-23.5%	41.8%	22.3%	-13.4%
O=C(Nc1ccccc1)c1cccc(N2C(=O)C3C4CC(C(Br)C4Br)C3C2=O)c1 (centres undefined)	i	-7.2	0.8%	-1.9%	3.7%	-18.0%
COc1cc(CNc2ccc(O)cc2)cc(Br)c1OCc1ccccc1	i	13.3	-69.4%	22.4µM*	9.1%	nt
O=c1ccc2ccccc2c2ccccc12	?	-2.2	-60.8%	12.6µM*	nt	5.01µM*
SMILES	ATXN viability	LDHA inh	HepG2 tox	TGFb SMAD3 inh	IDH1 R132H inh	ATXN2 expr inh
COc1ccc(OC)c(CNC(=O)C2CCCN(c3ncnc4c3nc3n4CCCCC3)C2)c1 (centres undefined)	i	-1.4	-12.9%	-10.1%	0.0%	-5.1%
O=C(N/N=C/c1ccc([N+](=O)[O-])o1)c1ccc(O)cc1	?	-3.8	-94.9%	?	12.6%	11.2µM*!
O=C(N/N=C/c1ccc([N+](=O)[O-])o1)c1cc2ccccc2o1	nt	-69.9*	-127.2%	6.31µM*	4.6%	nt
COc1cc(NCc2ccc3nc(N)nc(N)c3c2C)cc(OC)c1OC	?	nt	nt	nt	nt	3.55µM*!
COc1cc2c(Oc3ccc(NC(=O)C4(C(=O)Nc5ccc(F)cc5)CC4)cc3F)ccnc2cc1OCCCN1CCOCC1	nt	nt	nt	nt	nt	27.3µM*
COc1cc(C(=O)N/N=C(\c2ccccc2)c2ccccn2)cc(OC)c1OC	i	-0.9	-23.8%	-4.3%	-5.2%	2.51µM*
Cc1sc(NC(=O)CCl)c(C(=O)c2ccccc2)c1C	?	2.5	12.6µM*	?	-10.5%	?
Nc1nccnc1C(=O)NCCc1cccs1	nt	3.4	nt	nt	nt	nt
O=C(O)c1cc(F)ccc1I	nt	2.1	nt	nt	nt	nt
CCCn1c(=N)n(CC(O)COc2cccc(C)c2)c2ccccc21 (centres undefined)	?	-4.0	-55.4%	-0.7%	0.9%	?
CC(N)c1csc(NC(=O)c2cc(C(C)(C)C)nn2Cc2ccccc2)n1 (centres undefined)	i	0.1	-98.9%	22.4µM*	nt	?
Cc1ccc(NC(=O)c2ccc([N+](=O)[O-])o2)cc1S(=O)(=O)N1CCOCC1	i	13.5	-55.0%	14.1µM*	6.6%	?
Cc1ccsc1C(=O)NNC(=O)C1CCCCC1C(=O)O (centres undefined)	i	-4.8	-0.8%	33.4%	1.2%	17.4%
C=CCn1cc(C(=O)NCCN(CC)CC)c(=O)c2cc(S(=O)(=O)N3CCCCCC3)ccc21	i	0.0	-1.2%	10.2%	0.6%	-12.4%
CC(C)C[C@H]1CN=C(Nc2ccccc2)N1CCCC1CCCCC1	nt	-18.5	-21.5%	-25.7%	-23.9%	25.1µM*
